From PubChem BioAssay (Tox21)
Results filed as inconclusive are left out. Calls of active or inactive are those of the source. Unless noted, calls follow the shape of the full dose curve.

Legend:
[1] = qHTS assay to identify small molecule agonists of the NFkB signaling pathway (AID 1159509; active = well fitted curve in the direction sought with a large enough effect in the signal ratio in the repeat runs, not every such curve was filed as active; the % refers to the signal ratio; also: series mostly up to about 61 µM; % is scaled to controls: 0 for no effect and ±100 for the full control effect)
How it was run: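 ME-180 NFkB-bla, 2,000 cells/well, overnight plating; cpd pinned in DMSO, 5 h 37 C; B/G FRET substrate 1.5 h RT; ex 405, em 460/530 nm.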

[2] = qHTS assay to identify small molecule agonists of the NFkB signaling pathway - cell viability counter screen (AID 1159515); also: series mostly up to about 61 µM; % is scaled to controls: 0 for no effect and ±100 for the full control effect; nearly all actives have a fitted effect of over 55% in size
How it was run: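 5 hr compound treatment of NFkB-bla ME-180 cells (2,000/well, seeded overnight beforehand), followed by reporter substrate for 1.5 hr. CellTiter-Glo added afterward; luminescence after 30 min RT.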

[3] = qHTS assay to identify small molecule agonists of the endoplasmic reticulum stress response signaling pathway (AID 1159516; active = well fitted activation curve with a large enough effect in the signal ratio in the repeat runs, not every such curve was filed as active; the % refers to the signal ratio; also: % is scaled to controls: 0 for no effect and ±100 for the full control effect)
How it was run: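 Reporter HeLa cells (ESRE-beta-lactamase) underwent 5 hr compound incubation at 37 C and 5% CO2 in quantitative HTS format. Detection followed 2 hr of FRET substrate loading at room temperature.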

[4] = qHTS assay to identify small molecule agonists of the endoplasmic reticulum stress response signaling pathway - cell viability counter screen (AID 1159517);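 also: HeLa cells carrying an ER stress response element beta-lactamase reporter; series mostly up to about 61 µM; % is scaled to controls: 0 for no effect and ±100 for the full control effect; nearly all actives have a fitted effect of over 50% in size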
How it was run: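 ESRE-bla HeLa cells, 1,500 per well, seeded overnight then treated with compounds for 5 hr at 37 C. After the beta-lactamase read, viability in the same wells is measured by CellTiter-Glo luminescence after 30 min at room temperature.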

[5] = qHTS assay to identify small molecule antagonists of the retinoid-related orphan receptor gamma (ROR-gamma) signaling pathway - cell viability counter screen (AID 1159520; active = well fitted curve in the direction sought with a large enough effect in the repeat runs; an effect the other way counts as inactive or inconclusive; also: % is scaled to controls: 0 for no effect and ±100 for the full control effect; nearly all actives have a fitted effect of over 50% in size)
How it was run: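 Tet-on ROR gamma CHO cells were given compounds for 2 hr, then doxycycline hyclate at 1 uM final, and incubated 16 hr at 37 C. Viability was measured as ATP content by CellTiter-Glo luminescence.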

[6] = target: Nuclear receptor ROR-gamma (Homo sapiens) (UniProt P51449); assay: qHTS assay to identify small molecule antagonists of the retinoid-related orphan receptor gamma (ROR-gamma) signaling pathway (AID 1159521; active = well fitted curve in the direction sought with a large enough effect in the repeat runs; an effect the other way counts as inactive or inconclusive;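 also: CHO cells with doxycycline inducible ROR-gamma driving an RORE luciferase reporter; top concentration of the series differs between compounds; % is scaled to controls: 0 for no effect and ±100 for the full control effect; nearly all actives have a fitted effect of over 50% in size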)
How it was run: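 CHO cells expressing RORγ under a TET-on promoter, luciferase under RORE control. Dox 1 uM final, 16 h; compounds added 2 h prior. Luminescence decrease measured.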

[7] = qHTS assay to identify small molecule agonists of the AP-1 signaling pathway - cell viability counter screen (AID 1159525); also: nearly all actives have a fitted effect of over 55% in size
How it was run: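 AP-1-bla ME-180 cells in Opti-MEM with 0.5% dialyzed FBS, compound exposure 5 h at 37 C in 15-point titration. Viability read in the same wells as ATP content by CellTiter-Glo luminescence, normalised to tetra-n-octylammonium bromide and DMSO controls.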

[8] = qHTS assay to identify small molecule agonists of the AP-1 signaling pathway (AID 1159526); also: % is scaled to controls: 0 for no effect and ±100 for the full control effect
[9] = qHTS assay to identify small molecule agonists of the vitamin D receptor (VDR) signaling pathway - cell viability counter screen (AID 743224; active = well fitted curve in the direction sought with a large enough effect in the repeat runs; an effect the other way counts as inactive or inconclusive; also: series mostly up to about 63 µM; % is scaled to controls: 0 for no effect and ±100 for the full control effect; nearly all actives have a fitted effect of over 50% in size)
How it was run: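 Here cell health was gauged by luminescent ATP detection (CellTiter-Glo, 30 min RT) in VDR-bla cells that had been incubated with test compounds for 16 h at 37C and 5% CO2.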

[10] = qHTS assay to identify small molecule antagonists of the vitamin D receptor (VDR) signaling pathway - cell viability counter screen (AID 743225; active = well fitted curve in the direction sought with a large enough effect in the repeat runs; an effect the other way counts as inactive or inconclusive)
How it was run: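 Luminescent cell viability (CellTiter-Glo) in VDR-bla HEK 293T cells after 16 h compound exposure at 37C in the presence of 3 nM final 1-alpha,25-dihydroxy vitamin D3.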

COc1c(N2C[C@@H]3CCCN[C@@H]3C2)c(F)cc2c(=O)c(C(=O)O)cn(C3CC3)c12
inactive: outcome [1] | outcome [2] | outcome [3] | outcome [4] | outcome [5] | Potency [6] | Potency [7] | outcome [8]

O=C(CCCN1CCC(O)(c2cccc(C(F)(F)F)c2)CC1)c1ccc(F)cc1
inactive: Potency [9] | outcome [1] | outcome [2] | outcome [3] | outcome [4] | outcome [5] | Potency [6] | Potency [7] | outcome [8]

NC(=O)c1ccc(N)cc1
inactive: Potency [9] | Potency [10] | outcome [1] | outcome [2] | outcome [3] | outcome [4] | outcome [5] | Potency [6] | Potency [7] | outcome [8]

CCC(=O)OC(C)c1ccccc1 (centres undefined)
inactive: Potency [9] | Potency [10] | outcome [1] | outcome [2] | outcome [3] | outcome [4] | outcome [5] | Potency [6] | Potency [7] | outcome [8]

O=S(O)CO
inactive: Potency [9] | outcome [1] | outcome [2] | outcome [3] | outcome [4] | outcome [5] | Potency [6] | Potency [7] | outcome [8]

CCCCCCCCS(=O)(=O)Cl
inactive: Potency [9] | outcome [1] | outcome [2] | outcome [3] | outcome [4] | outcome [5] | Potency [6] | Potency [7] | outcome [8]

C=CCOCC(CC)(CO)COCC=C
inactive: Potency [9] | Potency [10] | outcome [1] | outcome [2] | outcome [3] | outcome [4] | outcome [5] | Potency [6] | Potency [7] | outcome [8]

CC(C)CNCC(C)C
inactive: Potency [9] | outcome [1] | outcome [2] | outcome [3] | outcome [4] | outcome [5] | Potency [6] | Potency [7] | outcome [8]

C=COCC1CCC(CO)CC1 (centres undefined)
inactive: Potency [9] | Potency [10] | outcome [1] | outcome [2] | outcome [3] | outcome [4] | outcome [5] | Potency [6] | Potency [7] | outcome [8]

COc1cc(C(=O)N2CCCCCCC2)cc(OC)c1OC
inactive: Potency [9] | Potency [10] | outcome [1] | outcome [2] | outcome [3] | outcome [4] | outcome [5] | Potency [6] | Potency [7] | outcome [8]

CC(C)NCC(O)c1ccc(NS(C)(=O)=O)cc1 (centres undefined)
inactive: Potency [9] | Potency [10] | outcome [1] | outcome [2] | outcome [3] | outcome [4] | outcome [5] | Potency [6] | Potency [7] | outcome [8]

CCCCCCCCCCCCCCCCC
inactive: Potency [9] | Potency [10] | outcome [1] | outcome [2] | outcome [3] | outcome [4] | outcome [5] | Potency [6] | Potency [7] | outcome [8]

COC(C)(C)CCCC(C)CC=O (centres undefined)
inactive: Potency [9] | Potency [10] | outcome [1] | outcome [2] | outcome [3] | outcome [4] | outcome [5] | Potency [6] | Potency [7] | outcome [8]

NCCCNCCSP(=O)(O)O
inactive: activity change, negative = cytotoxicity [9] 6.38% [at 13.2 µM] | viability change, negative = cytotoxic [10] 2.84% [at 6.95 µM] | activation [1] 0.134% [at 6.95 µM] | activity, negative = cytotoxic [2] 0.56% [at 6.95 µM] | activation [3] 0.0202% [at 6.95 µM] | activity change, negative = cytotoxicity [4] 10.1% [at 6.95 µM] | activity, negative = cytotoxicity [5] 4.74% [at 8.39 µM] | activity change, negative = inhibition [6] 18.8% [at 8.39 µM] | viability change, negative = cytotoxic [7] -1.42% [at 6.97 µM] | activation [8] -2.28% [at 6.97 µM]

CC[N+](C)(C)c1cccc(O)c1
inactive: Potency [9] | Potency [10] | outcome [1] | outcome [2] | outcome [3] | outcome [4] | outcome [5] | Potency [6] | Potency [7] | outcome [8]

CCCCCCOC(=O)CCCCC(=O)OCCCCCC
inactive: Potency [9] | Potency [10] | outcome [1] | outcome [2] | outcome [3] | outcome [4] | outcome [5] | Potency [6] | Potency [7] | outcome [8]

CN1CC(=O)NC1=N
inactive: Potency [9] | Potency [10] | outcome [1] | outcome [2] | outcome [3] | outcome [4] | outcome [5] | Potency [6] | Potency [7] | outcome [8]

CCC=O
inactive: Potency [9] | Potency [10] | outcome [1] | outcome [2] | outcome [3] | outcome [4] | outcome [5] | Potency [6] | Potency [7] | outcome [8]

CN1CCC(=C2c3ccccc3CC(=O)c3sccc32)CC1
inactive: Potency [9] | Potency [10] | outcome [1] | outcome [2] | outcome [3] | outcome [4] | outcome [5] | Potency [6] | Potency [7] | outcome [8]

Oc1ccc(C2CNCCc3c2cc(O)c(O)c3Cl)cc1 (centres undefined)
inactive: Potency [9] | Potency [10] | outcome [1] | outcome [2] | outcome [3] | outcome [4] | outcome [5] | Potency [6] | Potency [7] | outcome [8]

CN(C(=O)c1c(O)c2ccccc2n(C)c1=O)c1ccccc1
inactive: Potency [9] | Potency [10] | outcome [1] | outcome [2] | outcome [3] | outcome [4] | outcome [5] | Potency [6] | Potency [7] | outcome [8]

CCc1nccnc1CC
inactive: Potency [9] | Potency [10] | outcome [1] | outcome [2] | outcome [3] | outcome [4] | activity, negative = cytotoxicity [5] -7.52% [at 19 µM] | Potency [6] | viability change, negative = cytotoxic [7] -1.96% [at 15.8 µM] | outcome [8]

CN(C)CCCSc1ccccc1NC(=O)/C=C/c1ccccc1
inactive: Potency [9] | Potency [10] | outcome [1] | outcome [2] | outcome [3] | outcome [4] | outcome [5] | Potency [6] | Potency [7] | outcome [8]

CC(C)(C)c1nnc(NS(=O)(=O)c2ccccc2)s1
inactive: Potency [9] | Potency [10] | outcome [1] | outcome [2] | outcome [3] | outcome [4] | outcome [5] | Potency [6] | Potency [7] | outcome [8]
